The results in this text go back to PubChem BioAssay AID651739 (Broad Institute, 2012).

Each structure is given as a SMILES string. In all, about 5,600 compounds went through this assay and about 4,100 (73%) were called active. Roughly 4% stayed inconclusive and do not appear here. So high a share suggests a set chosen from earlier hits. These entries were drawn from the full list. Values without a mark were called inactive.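 How the source made its calls: active means mean replicate inhibition above about 95% and at least 55% of replicates individually reaching it (limit read from the data); inconclusive means only one of the two criteria is met; inactive means neither criterion is met.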

The nature of this test: T. cruzi intracellular proliferation inhibitors, confirmation, cell-based, NIH3T3 host, beta-gal parasite, luminescence, cherry-pick (AID 651739). The settings on record: T. cruzi beta-gal in NIH3T3, GalScreen luminescence, 90 h; at 8.35 µM; hits give high values.
Consider `COc1ccc(S(=O)(=O)Nc2ccc3c(c2)C(=O)N([C@H](C)CO)C[C@@H](C)[C@@H](CN(C)CC2CCCCC2)OCCCC[C@@H](C)O3)cc1`, for which the inhibition was 91.5%.

Turning to `C[C@@H]1CN([C@@H](C)CO)S(=O)(=O)c2ccc(/C=C/c3ccccc3)cc2O[C@H]1CN(C)Cc1ccccc1`, the inhibition is 98.5% (active).

On to `Cc1ccc(S(=O)(=O)Nc2ccc3c(c2)C(=O)N([C@H](C)CO)C[C@H](C)[C@H](CN(C)Cc2ccc(Cl)c(Cl)c2)O3)cc1`, for which the inhibition is 102% (active).

As for `COc1ccc(NC(=O)N2CC[C@@H]3[C@@H](CO)N(C)c4ccc(-c5cccc(F)c5)cc4[C@@H]32)cc1`, the inhibition was 100% (active).

As to `O=C(c1cccc(F)c1)N1CCCCN2[C@H](CO)[C@H](c3ccc(-c4ccncc4)cc3)[C@H]2C1`, the inhibition is 95.2% (active).

With `C[C@H](CO)N1C[C@H](C)[C@H](CN(C)S(=O)(=O)c2cccc(F)c2)Oc2ncc(/C=C/c3ccccc3)cc2C1=O`, the inhibition was 102% (active).

As to `C[C@@H]1CN([C@@H](C)CO)C(=O)c2cc(NC(=O)Cc3ccccc3)ccc2O[C@@H]1CN(C)Cc1ccc(Oc2ccccc2)cc1`, the inhibition was 99.9% (active).

In the case of `C[C@@H]1CCCCO[C@H](CN(C)S(=O)(=O)c2ccc(Cl)cc2)[C@H](C)CN([C@@H](C)CO)C(=O)c2cc(NS(=O)(=O)c3cccs3)ccc2O1`, the inhibition is 105% (active).

Consider `N#C[C@@H]1[C@@H](c2ccc(C#Cc3cccc(F)c3)cc2)[C@@H](CO)N1C(=O)C1CCC1`, for which the inhibition is 104% (active).

Consider `C/C=C/c1ccc([C@H]2[C@H]3CN(S(=O)(=O)c4ccccc4)CCCCN3[C@H]2CO)cc1`, for which the inhibition was 105% (active).

Consider `O=C(NCC1CCCCC1)[C@H]1[C@H](CO)[C@H]2Cn3c(cccc3=O)[C@H]2N1C(=O)CC1CC1`, for which the inhibition is 43%.

With `C[C@H](CO)N1C[C@H](C)[C@@H](CN(C)C(=O)C2CCCCC2)Oc2cc(-c3ccccc3)ccc2S1(=O)=O`, the inhibition was 107% (active).

On to `C[C@H](CO)N1C[C@H](C)[C@@H](CN(C)C(=O)Nc2ccnc(N3CCOCC3)c2)OCc2ccccc2-c2ccccc2C1=O`, for which the inhibition was 100% (active).

In the case of `O=C(CN1CCOCC1)N1CCCCN2[C@H](CO)[C@H](c3ccc(-c4ccccc4)cc3)[C@@H]2C1`, the inhibition was 73.7%.

As to `CCCNC(=O)N(C)C[C@@H]1Oc2ncc(C#Cc3ccccc3F)cc2C(=O)N([C@@H](C)CO)C[C@H]1C`, the inhibition was 112% (active).

In the case of `C[C@H]1CN([C@@H](C)CO)S(=O)(=O)c2ccc(C3=CCCC3)cc2O[C@@H]1CN(C)Cc1ccccc1`, the inhibition was 96.5% (active).

As to `COc1ccc(CN(C)C[C@H]2OCCCC[C@H](C)Oc3ccc(NC(=O)Nc4ccc5c(c4)OCO5)cc3C(=O)N([C@H](C)CO)C[C@@H]2C)cc1`, the inhibition is 100% (active).

Turning to `CN(C)C(=O)c1ccc(-c2ccc3c(c2)[C@H]2[C@H](CCN2C(=O)c2ccc4c(c2)OCO4)[C@H](CO)N3)cc1`, the inhibition is 100% (active).

Take `CC(C)NC(=O)N(C)C[C@H]1OCc2cn(nn2)CCCC(=O)N([C@@H](C)CO)C[C@H]1C`: the inhibition was 2.94%.

On to `C[C@H]1CN([C@@H](C)CO)C(=O)CCCn2cc(nn2)CO[C@H]1CN(C)C(=O)c1ccccc1`, for which the inhibition is 103% (active).

In the case of `CC(C)CC#Cc1ccc2c(c1)O[C@H](CN(C)S(=O)(=O)c1cccc(F)c1)[C@@H](C)CN([C@@H](C)CO)S2(=O)=O`, the inhibition was 88.4%.

Consider `C[C@@H]1CN([C@H](C)CO)C(=O)c2cc(NC(=O)Nc3ccc(F)cc3)ccc2O[C@@H](C)CCCCO[C@H]1CN(C)Cc1ccc(Cl)c(Cl)c1`, for which the inhibition is 98.3% (active).

With `C[C@@H]1CN([C@@H](C)CO)C(=O)c2cc(NC(=O)C3CCCCC3)ccc2O[C@@H](C)CCCCO[C@H]1CN(C)Cc1ccncc1`, the inhibition is 97.3% (active).

As to `C[C@@H]1CCCCO[C@@H](CN(C)S(=O)(=O)c2ccc(Cl)cc2)[C@H](C)CN([C@@H](C)CO)C(=O)c2cc(NC(=O)Cc3ccccc3)ccc2O1`, the inhibition is 108% (active).

`COc1cccc(S(=O)(=O)N2CCCCN3[C@H](CO)[C@H](c4ccc(C#CC5CC5)cc4)[C@H]3C2)c1`: the inhibition is 105% (active).

In the case of `C[C@@H]1CN([C@@H](C)CO)S(=O)(=O)c2ccc(-c3ccncc3)cc2O[C@@H]1CN(C)C(=O)Nc1ccc(F)cc1`, the inhibition was 100% (active).

In the case of `CN(C)C(=O)c1ccc(-c2ccc([C@H]3[C@@H](CO)N4CCCCN(CC5CC5)C[C@H]34)cc2)cc1`, the inhibition was 90%.

As to `O=C(NCc1ccccn1)[C@@H]1[C@@H](CO)[C@@H]2Cn3c(ccc(/C=C/c4ccccc4)c3=O)[C@H]1N2CC1CC1`, the inhibition was 66.3%.

Consider `CCC(=O)N1CC[C@@H]2[C@@H](CO)N(C)c3ccc(-c4ccc(F)cc4)cc3[C@@H]21`, for which the inhibition was 102% (active).

As to `C[C@H](CO)N1C[C@H](C)[C@H](CN(C)S(=O)(=O)c2ccccc2)Oc2ncc(-c3cccc(C(F)(F)F)c3)cc2C1=O`, the inhibition is 108% (active).

Regarding `CN1C(=O)c2cc(NC(=O)c3cnccn3)ccc2OC[C@@H]2O[C@@H](CC(=O)N[C@H]3CCN(Cc4ccccc4)C3)CC[C@H]21`, the inhibition was 71.5%.

As to `C[C@@H]1CN([C@@H](C)CO)S(=O)(=O)c2ccc(C#Cc3ccc(F)cc3)cc2O[C@H]1CN(C)C(=O)NC1CCCC1`, the inhibition is 105% (active).

Turning to `Cc1cccc(-c2ccc([C@@H]3[C@H](CO)N4CCCCN(C(=O)c5ccc6c(c5)OCO6)C[C@@H]34)cc2)c1`, the inhibition was 105% (active).

With `CCC(=O)N(C)C[C@@H]1Oc2cc(C#CCN(C)C)ccc2S(=O)(=O)N([C@H](C)CO)C[C@H]1C`, the inhibition was 98.5% (active).

Turning to `Cc1cccc(-c2ccc([C@@H]3[C@@H](CO)N4CCCCN(S(=O)(=O)c5cccs5)C[C@H]34)cc2)c1`, the inhibition was 106% (active).

As to `CCCC#Cc1ccc2c(c1)O[C@@H](CN(C)C(=O)c1ccccc1F)[C@H](C)CN([C@H](C)CO)S2(=O)=O`, the inhibition is 105% (active).

Consider `CCCNC(=O)N1[C@@H]2c3cccc(=O)n3C[C@H]1[C@H](CO)[C@H]2C(=O)NCC(F)(F)F`, for which the inhibition is 21.5%.

On to `C[C@@H]1CCCCO[C@@H](CN(C)CC2CC2)[C@H](C)CN([C@H](C)CO)C(=O)c2cc(NC(=O)C3CCCCC3)ccc2O1`, for which the inhibition is 99.2% (active).

Turning to `C[C@H](CO)N1C[C@H](C)[C@H](CN(C)C(=O)Nc2cccc3ccccc23)Oc2ncc(C#Cc3ccccc3)cc2C1=O`, the inhibition is 99.9% (active).
